Assay outcomes from PubChem BioAssay.
Rows were chosen to be rich in hits. Some 11% of all compounds tested hit in one or more screens of this group.
HPGD inh = qHTS Assay for Inhibitors of HPGD (15-Hydroxyprostaglandin Dehydrogenase); Potency, µM, hits mostly inhibitors; purified HPGD, NADH fluorescence kinetic, PGE2 substrate; 150,000 compounds, 4.3% hits; 15-hydroxyprostaglandin dehydrogenase [NAD(+)] (Homo sapiens), P15428
Target sequence (P15428 whole entry, looked up): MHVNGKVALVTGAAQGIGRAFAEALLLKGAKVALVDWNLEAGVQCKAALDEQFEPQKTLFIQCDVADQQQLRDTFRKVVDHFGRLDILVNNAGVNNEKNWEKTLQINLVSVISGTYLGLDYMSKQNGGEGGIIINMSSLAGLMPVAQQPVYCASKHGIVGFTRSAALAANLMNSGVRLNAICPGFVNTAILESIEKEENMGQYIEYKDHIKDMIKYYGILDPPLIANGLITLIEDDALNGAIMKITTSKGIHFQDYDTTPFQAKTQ
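NADH formation kinetics: reaction with 30 uM PGE2 and 1 mM NAD+ (final), 20 nM enzyme, Tris-HCl pH 8 with Tween 20, after 15 min compound preincubation at room temperature. Fluorescence change, last versus first of five reads.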
PNC assembly inh = High Content Assay for Compounds that inhibit the Assembly of the Perinucleolar Compartment; PC3M PTB-GFP, PNC prevalence imaging, 16 h; hits give low values; activity change (PNC), negative = inhibition, % at 10 µM; 140,000 compounds, 3.1% hits; AID 2417, 2010;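 active = readout at or below -70, meaning at least 70% loss of cells showing the perinucleolar compartment, a nuclear body marking cancer cells; inconclusive = readout between -30 and a set limit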
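Compounds are pinned in duplicate onto adhered PC3M cells stably expressing GFP-tagged PTB and incubated 16 h at 37 C. Cells are then fixed, nuclei stained with Hoechst, and PNC-positive cells counted.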
IMPase inh = qHTS Assay for Identifying the Cell-Membrane Permeable IMPase Inhibitors; CHO-M1 cells, IP1 accumulation, HTRF TR-FRET ratio; Inositol monophosphatase 1 (Rattus norvegicus), P97697; 120,000 tested, under 10 active; inhibition (IP1 accumulation), % at 46.1 µM; AID 901, 2007; active = well fitted curve in the direction sought with a large enough effect in the signal ratio, not every such curve was filed as active; inconclusive = small, poorly fitted or top-dose-only effect, or a change in a side signal; inactive = no such curve, though single readings can be large or run the other way; the % refers to the signal ratio;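 also: cells stimulated with carbachol in lithium chloride buffer; higher means more IMPase inhibition seen as more IP1 and lower FRET ratio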
Target sequence (P97697 whole entry, looked up): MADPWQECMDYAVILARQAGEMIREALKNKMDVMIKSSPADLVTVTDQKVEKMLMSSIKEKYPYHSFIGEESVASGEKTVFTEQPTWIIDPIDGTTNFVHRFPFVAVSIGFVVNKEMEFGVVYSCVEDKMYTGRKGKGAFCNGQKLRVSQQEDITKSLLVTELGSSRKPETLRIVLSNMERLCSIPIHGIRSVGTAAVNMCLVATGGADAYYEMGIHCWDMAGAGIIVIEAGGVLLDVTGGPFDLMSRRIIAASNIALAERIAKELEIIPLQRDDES
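Carbachol-driven Gq signalling in CHO-M1 cells (2000/well) generates IP1. Compounds that block IMPase raise IP1 and so reduce the FRET signal from Eu-anti-IP1 and d2-IP1 after a 10 min room-temperature lysis.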
IMPase Li cell = qHTS Assay for Identifying the Cell-Membrane Permeable IMPase Inhibitors: Potentiation with Lithium; AID 1457, 2008; Potency, µM (titrated, usually from 59.4 µM), actives largely listed as inhibitors; 210,000 compounds, 0.35% hits; CHO-M1 cells, IP1 TR-FRET (IP-One), carbachol + lithium; active = well fitted inhibition curve with a large enough effect; inconclusive = small, poorly fitted or top-dose-only effect; inactive = no such curve, though single readings can be large or run the other way;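 also: IP1 builds up when IMPase is blocked and the TR-FRET signal falls; nearly all actives have a fitted effect of over 50% in size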
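Concentration–response in CHO-M1 cells, lithium-potentiated; 30 min at 37C. IP1 detected by competitive TR-FRET after 10 min lysis at RT. Hill-fitted AC50.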
ALDH1A1 inh = qHTS Assay for Inhibitors of Aldehyde Dehydrogenase 1 (ALDH1A1) | Aldehyde dehydrogenase 1A1 (Homo sapiens), P00352 | Purified ALDH1A1, NADH fluorescence, propionaldehyde substrate | Potency, µM (titrated, usually from 75.3 µM), most hits filed as inhibitors | 220,000 compounds, 7.3% hits
Numbers stand for hits; n = inactive; u = inconclusive; x = no result shown; [ ] = dose if it differs, or a comment. Unless noted, calls follow the shape of the dose curve; as a rule, active = well fitted inhibition curve with a large enough effect (not every such curve was filed as active); inconclusive = small, poorly fitted or top-dose-only effect, or another doubt; inactive = no such curve, though single readings can be large or run the other way.

SMILES | HPGD inh | PNC assembly inh | IMPase inh | IMPase Li cell | ALDH1A1 inh
O=C(NCc1cn2ccsc2n1)c1c(F)cccc1Cl | 8.9µM | n | n | n | n
NC(=O)NNc1cccc(Cl)n1 | x | x | x | n | 35µM
COc1cc(CC(=O)OCC(=O)NCC(C)C)cc(OC)c1OC | x | x | x | n | n
CCc1cc2c(=O)c(-c3nc4ccccc4n3C)c(C)oc2c(CN2CCN(C)CC2)c1O | u | n | n | n | u
CC1=C(C(=O)Nc2ccccc2)C2(CCCCC2)C(C(N)=O)C(=S)N1 (configuration not stated) | n | n | x | n | n
CCC1=C2CC[C@H]3C(=O)N(CC(=O)OC)C(=O)[C@H]3[C@H]2[C@@]2(C)C(=O)N(CC3CC3)C(=O)N2C1=O | n | x | x | n | n
CCC(OC(=O)c1nsc(Cl)c1Cl)C(=O)NCc1ccco1 (configuration not stated) | 10µM | n | n | n | u
COCCNC(=O)CN(c1ccc(OC)c(OC)c1)S(=O)(=O)c1ccc(C)cc1 | n | -106.0 | n | n | n
CC(=O)c1sc(NC(=O)c2c(F)cccc2F)nc1C | n | u | n | n | n
CCn1c(O)c(N=NC(=O)CNC(=O)/C=C/c2ccco2)c2ccccc21 | n | -92 | n | n | u
COc1ccc(C(=O)N2CCC3(CC2)CN(c2ccccn2)C3)cc1 | u | x | x | n | u
CC(NC(=S)Nc1ccc(Cl)cc1)C(c1ccccc1)N1CCOCC1 (configuration not stated) | n | u | n | n | n
C=CCNC(=S)N/N=C/c1ccc(-c2cc(Cl)ccc2Cl)o1 | u | n | n | n | u
CC(C)(C)c1ccc(OC(=O)c2ccc3nsnc3c2)cc1 | n | u | n | n | n
Nc1nc(SCC(=O)NCc2ccc3c(c2)OCO3)n[nH]1 | x | x | x | n | n
NNC(=O)c1sccc1OCc1ccc(Cl)cc1 | x | x | x | n | 2.2µM
Cc1ccc2[nH]c(=O)c(CN(CC3CCCO3)C(=S)Nc3ccccc3)cc2c1 (configuration not stated) | n | n | x | n | 14µM
Cc1ccc(NC(=O)CNc2ccc(OC(C)C)cc2)c(C)c1 | n | n | n | n | 4.47µM
CCC(CC)C(=O)Nc1cc([N+](=O)[O-])ccc1F | n | n | x | n | n
O=C(CCl)NCc1c(Cl)cccc1-n1cccc1 | n | u | n | n | 28µM
COCCNC(=O)c1onc(CCl)c1C(=O)OC | n | n | n | n | 28µM
O=C1NC2=C(CCc3ccccc32)C(c2ccccc2)N1 (configuration not stated) | u | -113 | x | n | u
O=C(N/C(=C/c1cn(-c2ccccc2)nc1-c1ccccc1)C(=O)N1CCOCC1)c1ccccc1 | n | u | n | n | u
COc1ccc2nc(SCC(=O)N3CCN(c4ccc(F)cc4)CC3)c(C#N)cc2c1 | n | n | n | n | 7.9µM
Cc1ccc(-c2nnc(-n3nc(C)cc3C)c3ccccc23)cc1 | n | n | n | n | n
SMILES | HPGD inh | PNC assembly inh | IMPase inh | IMPase Li cell | ALDH1A1 inh
CCCOc1ccc(CNC(=O)Cn2c(=O)oc3ccccc32)cc1 | n | u | u | n | n
Cc1ccccc1SCc1noc(C(=O)NC(C)C)c1C(=O)O | n | -90.7 | n | n | u
CC1(C)CC(=O)C2=C(C1)OC(N)=C(C#N)C2c1ccc(OC(=O)N2CCOCC2)cc1 (configuration not stated) | n | u | n | n | 3.2µM
COc1cccc(NC(=O)CSc2nc3ccccc3n2C)c1 | x | x | n | n | n
O=c1cc(CSc2nnc(COc3ccccc3Cl)o2)nc2sccn12 | 18µM | n | n | n | u
CC(=O)Oc1ccc2c(C)cc(=O)[nH]c2c1 | n | -114 | n | n | n
CC(CSc1nnnn1-c1ccccc1)Cn1c(N2CCN(C)CC2)nc2c1c(=O)[nH]c(=O)n2C (configuration not stated) | x | x | x | n | 20µM
CCOC(=O)c1ccc(NC(=S)N2CCN(CCNC3=CC(=O)CC(C)(C)C3)CC2)cc1 | x | x | x | n | u
O=C(CN1CCN(c2ccccc2)CC1)Nc1nnc(-c2ccccc2)s1 | n | n | n | n | n
O=C(c1ccncc1)N1CCC2(CCN(Cc3nccs3)CC2)CC1 | n | x | x | n | n
CC(=O)NC(=S)Nc1ccc([N+](=O)[O-])cc1C | x | x | x | n | n
CC(=O)C1=C(C)NC2(O)c3ccccc3C(=O)C12O (configuration not stated) | x | x | x | n | 11µM
CCOCCCNC(=O)COC(=O)/C=C/c1ccc(S(=O)(=O)N2CCc3ccccc32)cc1 | x | x | x | n | 7.94µM
Cc1ccc(N2CN(Cc3ccco3)CNC2=S)c(C)c1 | n | n | x | n | n
c1ccc(-n2ncc3c(N4CCCCC4)ncnc32)cc1 | 18µM | n | n | n | u
N#Cc1ccccc1NC(=S)Nc1ccc(F)cc1 | x | x | x | n | n
O=C1C(c2ccncc2)=C(O)c2ccccc21 | n | u | n[1.84 µM] | n | u
C[C@@H](C(=O)Nc1ccc2ccccc2c1)[C@@H]1C[C@@]1(C)[C@@H](NS(=O)(=O)c1ccc(-c2ccccc2)cc1)c1ccccc1 | n | x | x | n | n
CC(Nc1oc(-c2ccco2)nc1C#N)c1ccccc1 (configuration not stated) | u | n | x | n | u
COc1ccc(Cn2c(NCC(C)C)nc3c2c(=O)n(C)c(=O)n3C)cc1 | x | x | n | x | x
Nc1ccc(N=Nc2ccc(-c3ccc(O)cc3)cc2)c2ccc(S(=O)(=O)O)cc12 | n | x | x | n | n[13.5 µM]
S=P(N1CC1)(N1CC1)N1CC1 | 10µM | x | x | n | n
O=C1c2ccccc2-c2onc3ccc(Oc4ccccc4)c1c23 | n | n | n | n | n
CC(NC(=O)C(NC(=O)C1CCCN1C(=O)OC(C)(C)C)C(C)C)C(N)=O (configuration not stated) | n | -94 | n | n | n
O=C(NCc1cccnc1)c1cccc(S(=O)(=O)N2CCCCC2)c1 | n | n | n | n | n
COCC(=O)c1[nH]c2ccccc2c1C | n | n | n | n | 7.9µM
CCCn1c(O)c(N=NC(=O)c2cccnc2)c2cc(Br)ccc21 | x | x | x | x | 1.1µM
O=C(COc1ccc(Cl)cc1Cl)NCc1ccncc1 | 25µM | n | n | n | u
